Experimental data published in PubChem BioAssay (EPA / NIEHS).
The source made the active and inactive calls. How the source made its calls: active means hit-call score of the fitted dose curve at least 0.9, where 1 is the maximum; inactive means score below 0.9.

Legend:
Conditions in all cases: mRNA level, 48 h; actives raise or lower the signal
[1] = read-out: Intercellular Adhesion Molecule 1 (ICAM1), ICAM1 (gene 3383); test: LTEA_HepaRG_ICAM1: Life Technologies and Expression Analysis (LTEA) Assay for Intercellular Adhesion Molecule 1 (ICAM1) using HepaRG (AID 2283507)
How it was run: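 Differentiated HepaRG cells in serum-free induction medium were exposed in duplicate for 48 h to eight half-log concentrations up to 100 uM in 0.5% DMSO. Transcript levels were measured by qRT-PCR normalized to ACTB, GAPDH and POLR2A; bidirectional fits relative to DMSO.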

[2] = read-out: Insulin-like growth factor-binding protein 1 (IGFBP1), IGFBP1 (gene 3484); test: LTEA_HepaRG_IGFBP1: Life Technologies and Expression Analysis (LTEA) Assay for Insulin-like growth factor-binding protein 1 (IGFBP1) using HepaRG (AID 2283508)
How it was run: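 Differentiated human HepaRG cells in serum-free induction medium were exposed in duplicate for 48 h to eight concentrations, top 100 uM with half-log dilutions, in 0.5% DMSO. Transcript levels came from qRT-PCR normalised to ACTB, GAPDH and POLR2A, fitted bidirectionally against DMSO.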

[3] = read-out: Interleukin 6 (IL6), IL6 (gene 3569); test: LTEA_HepaRG_IL6: Life Technologies and Expression Analysis (LTEA) Assay for Interleukin 6 (IL6) using HepaRG (AID 2283509)
How it was run: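 Changes in IL6 mRNA, up or down relative to 0.5% DMSO controls, were derived from concentration-response curves in human HepaRG cells treated for 48 h at up to 100 uM, with ACTB, GAPDH and POLR2A as normalizers.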

[4] = read-out: Interleukin 6 Receptor (IL6R), IL6R (gene 3570); test: LTEA_HepaRG_IL6R: Life Technologies and Expression Analysis (LTEA) Assay for Interleukin 6 Receptor (IL6R) using HepaRG (AID 2283510)
How it was run: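 In this HepaRG screen, test chemicals act on cells for 48 h at up to 100 uM (eight half-log points, duplicate wells). IL6R expression is quantified by qRT-PCR after normalization to ACTB, GAPDH and POLR2A, with DMSO as baseline.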

[5] = read-out: Potassium channel subfamily K member 1 (KCNK1), KCNK1 (gene 3775); test: LTEA_HepaRG_KCNK1: Life Technologies and Expression Analysis (LTEA) Assay for Potassium channel subfamily K member 1 (KCNK1) using HepaRG (AID 2283511)
How it was run: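 Human HepaRG cultures receive test chemicals for 48 h in 0.5% DMSO, top concentration 100 uM with half-log dilutions. Induction or suppression of KCNK1 mRNA relative to DMSO is derived by bidirectional fitting of qRT-PCR data.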

[6] = read-out: JUN Transcription Factor, JUN (gene 3725); test: LTEA_HepaRG_JUN: Life Technologies and Expression Analysis (LTEA) Assay for JUN Transcription Factor using HepaRG (AID 2283513)
How it was run: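 Gene-expression endpoint: JUN mRNA (qRT-PCR, normalized to three reference genes) in HepaRG cultures treated 48 h with chemicals, duplicate wells, 100 uM maximum with half-log dilutions; bidirectional fitting relative to 0.5% DMSO.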

[7] = read-out: Lipase C (LIPC), LIPC (gene 3990); test: LTEA_HepaRG_LIPC: Life Technologies and Expression Analysis (LTEA) Assay for Lipase C (LIPC) using HepaRG (AID 2283514)
How it was run: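 In this multiplexed gene-expression screen, human HepaRG cultures received test chemicals for 48 h across eight concentrations with 100 uM highest, in duplicate. Values reflect LIPC mRNA induction or suppression versus DMSO vehicle, from normalized qRT-PCR.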

[8] = read-out: Lipoprotein lipase (LPL), LPL (gene 4023); test: LTEA_HepaRG_LPL: Life Technologies and Expression Analysis (LTEA) Assay for Lipoprotein lipase (LPL) using HepaRG (AID 2283515)
How it was run: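 Concentration-response testing used half-log steps from 100 uM in 0.5% DMSO on human HepaRG cells, 48 h, duplicate wells. Phenobarbital 1 mM served as induction control; LPL mRNA was normalized to ACTB, GAPDH, POLR2A.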

[9] = read-out: MicroRNA 122 (MIR122), gene 406906; test: LTEA_HepaRG_MIR122: Life Technologies and Expression Analysis (LTEA) Assay for MicroRNA 122 (MIR122) using HepaRG (AID 2283516); further: the transcript read is the microRNA miR-122
How it was run: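 Changes in transcript abundance, up or down relative to 0.5% DMSO vehicle, were scored after 48 h chemical treatment of HepaRG cells (maximum 100 uM). Quantification used TaqMan qRT-PCR normalized to housekeeping genes.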

[10] = read-out: matrix metalloproteinase-10 (MMP10), MMP10 (gene 4319); test: LTEA_HepaRG_MMP10: Life Technologies and Expression Analysis (LTEA) Assay for matrix metalloproteinase-10 (MMP10) using HepaRG (AID 2283517)
How it was run: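 In differentiated HepaRG cultures kept in 0.5% DMSO, test chemicals act for 48 h over an eight-point range with a top dose of 100 uM. Expression is then quantified by TaqMan RT-PCR against ACTB, GAPDH and POLR2A.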

MYC, MYC (gene 4609) = test: LTEA_HepaRG_MYC: Life Technologies and Expression Analysis (LTEA) Assay for MYC using HepaRG (AID 2283518)
How it was run: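 Differentiated human HepaRG cells, plated 48 h then switched to serum-free induction medium, were exposed in duplicate for 48 h to 8-point half-log series up to 100 uM in 0.5% DMSO. MYC mRNA measured by qRT-PCR, normalized to ACTB/GAPDH/POLR2A.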

[11] = read-out: matrix metalloproteinase-3 (MMP3), MMP3 (gene 4314); test: LTEA_HepaRG_MMP3: Life Technologies and Expression Analysis (LTEA) Assay for matrix metalloproteinase-3 (MMP3) using HepaRG (AID 2283519)
How it was run: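 Human liver HepaRG cultures received chemicals (top concentration 100 uM, 0.5% DMSO) for 48 h in duplicate. MMP3 mRNA induction or loss was then assessed via TaqMan qRT-PCR with housekeeping-gene normalisation.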

[12] = read-out: Paternally Expressed 10 (PEG10), PEG10 (gene 23089); test: LTEA_HepaRG_PEG10: Life Technologies and Expression Analysis (LTEA) Assay for Paternally Expressed 10 (PEG10) using HepaRG (AID 2283520);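 on AC50: PEG10 transcript by qRT-PCR normalised to ACTB GAPDH and POLR2A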
How it was run: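 After 48 h exposure of differentiated HepaRG cells (0.5% DMSO vehicle, eight concentrations up to 100 uM, duplicates), PEG10 mRNA was measured by TaqMan qRT-PCR. Values were normalised to endogenous control genes and analysed bidirectionally against vehicle.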

[13] = read-out: Nuclear factor NF-kappa-B p105 subunit (Homo sapiens) (UniProt P19838); test: LTEA_HepaRG_NFKB1: Life Technologies and Expression Analysis (LTEA) Assay for Nuclear Factor Kappa B Subunit 1 (NFKB1) using HepaRG (AID 2283521);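 further: TaqMan qRT-PCR transcript normalised to ACTB GAPDH and POLR2A housekeeping genes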
How it was run: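 Differentiated human HepaRG cells in serum-free induction medium with 0.5% DMSO were exposed for 48 h to eight half-log concentrations, top 100 uM, in duplicate. NFKB1 mRNA measured by Fluidigm TaqMan qRT-PCR, normalised to ACTB, GAPDH and POLR2A; bidirectional fit versus DMSO.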

[14] = read-out: Protein phosphatase 2A (PPP2R4), PTPA (gene 5524); test: LTEA_HepaRG_PPP2R4: Life Technologies and Expression Analysis (LTEA) Assay for Protein phosphatase 2A (PPP2R4) using HepaRG (AID 2283522)
How it was run: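 Using HepaRG cultures maintained in 0.5% DMSO, chemicals are tested 48 h at up to 100 uM in duplicate. Induction or suppression of PPP2R4 mRNA, measured by qRT-PCR, is fitted bidirectionally against the vehicle baseline.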

[15] = read-out: Phosphatase and tensin (PTEN), PTEN (gene 5728); test: LTEA_HepaRG_PTEN: Life Technologies and Expression Analysis (LTEA) Assay for Phosphatase and tensin (PTEN) using HepaRG (AID 2283523)
How it was run: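 Expression of PTEN is quantified in the human liver line HepaRG following two days of dosing (top concentration 100 uM, half-log dilutions, 0.5% DMSO). Values derive from bidirectional curve fitting relative to DMSO controls.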

[16] = read-out: solute carrier (SLC22A1), SLC22A1 (gene 6580); test: LTEA_HepaRG_SLC22A1: Life Technologies and Expression Analysis (LTEA) Assay for solute carrier (SLC22A1) using HepaRG (AID 2283524);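 on AC50: TaqMan qRT-PCR normalized to ACTB GAPDH and POLR2A housekeeping genes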
How it was run: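 Transcript induction or suppression of SLC22A1 in human HepaRG cultures is scored after 48 h chemical treatment, with DMSO (0.5%) as baseline for bidirectional fitting. Concentrations span eight half-log points topping at 100 uM.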

[17] = read-out: Pyruvate Dehydrogenase Kinase 4 (PDK4), PDK4 (gene 5166); test: LTEA_HepaRG_PDK4: Life Technologies and Expression Analysis (LTEA) Assay for Pyruvate Dehydrogenase Kinase 4 (PDK4) using HepaRG (AID 2283525)
How it was run: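 Eight-point, half-log concentration series (max 100 uM, 0.5% DMSO) applied to differentiated HepaRG cells for 48 h in duplicate. Endpoint: PDK4 mRNA induction or repression by qRT-PCR against DMSO baseline.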

[18] = read-out: NAD(P)H dehydrogenase [quinone] 1 (NQO1), NQO1 (gene 1728); test: LTEA_HepaRG_NQO1: Life Technologies and Expression Analysis (LTEA) Assay for NAD(P)H dehydrogenase [quinone] 1 (NQO1) using HepaRG (AID 2283526)
How it was run: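 In this assay, gene expression is read by qRT-PCR after 48 h exposure of HepaRG cells to eight concentrations (max 100 uM, half-log) in 0.5% DMSO. Each chemical runs in duplicate, and activity is scored relative to vehicle.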

[19] = read-out: Keratin 19 (KRT19), KRT19 (gene 3880); test: LTEA_HepaRG_KRT19: Life Technologies and Expression Analysis (LTEA) Assay for Keratin 19 (KRT19) using HepaRG (AID 2283512)
How it was run: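 Differentiated human HepaRG cells, plated 48 h, were exposed in duplicate for 48 h in serum-free induction medium to eight half-log concentrations up to 100 uM in 0.5% DMSO. KRT19 mRNA was quantified by qRT-PCR, normalized to ACTB, GAPDH and POLR2A, and fitted bidirectionally versus DMSO.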

Measured: AC50

Chain of Nuclear factor NF-kappa-B p105 subunit (Homo sapiens) (P19838 whole entry, looked up): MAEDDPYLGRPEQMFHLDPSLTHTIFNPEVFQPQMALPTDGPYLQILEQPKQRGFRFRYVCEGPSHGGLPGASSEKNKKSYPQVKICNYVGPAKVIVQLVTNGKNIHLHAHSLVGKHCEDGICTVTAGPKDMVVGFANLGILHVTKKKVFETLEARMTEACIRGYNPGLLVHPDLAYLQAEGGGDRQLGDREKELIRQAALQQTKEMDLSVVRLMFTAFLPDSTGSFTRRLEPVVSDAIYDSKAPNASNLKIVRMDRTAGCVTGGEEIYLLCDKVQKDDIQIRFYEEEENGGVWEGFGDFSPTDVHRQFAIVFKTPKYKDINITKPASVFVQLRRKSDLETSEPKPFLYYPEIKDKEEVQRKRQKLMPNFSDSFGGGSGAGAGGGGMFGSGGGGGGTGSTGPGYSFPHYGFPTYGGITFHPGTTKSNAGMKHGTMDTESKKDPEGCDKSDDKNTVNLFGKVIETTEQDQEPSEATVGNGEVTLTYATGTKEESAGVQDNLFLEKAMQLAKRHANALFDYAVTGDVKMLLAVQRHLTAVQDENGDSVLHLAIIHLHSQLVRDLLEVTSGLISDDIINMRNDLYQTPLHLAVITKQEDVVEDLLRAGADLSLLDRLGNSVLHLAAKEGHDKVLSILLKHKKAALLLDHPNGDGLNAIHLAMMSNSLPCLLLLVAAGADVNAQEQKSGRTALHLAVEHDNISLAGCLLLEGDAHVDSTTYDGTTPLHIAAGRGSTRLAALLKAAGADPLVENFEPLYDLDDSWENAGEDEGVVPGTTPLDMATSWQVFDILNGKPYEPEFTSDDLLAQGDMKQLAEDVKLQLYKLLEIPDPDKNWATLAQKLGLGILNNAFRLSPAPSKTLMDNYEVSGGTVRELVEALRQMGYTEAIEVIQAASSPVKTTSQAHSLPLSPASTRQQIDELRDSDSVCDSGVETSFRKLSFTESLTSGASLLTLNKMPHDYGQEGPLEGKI

Cc1ccccc1CO[C@@H]1C[C@@]2(C(C)C)CC[C@]1(C)O2
active: [17] 50 µM
not listed: [19]
inactive: all other assays above

O=S(=O)(O)C(F)(F)C(F)(F)C(F)(F)C(F)(F)F
not listed: [11]
inactive: all other assays above

Clc1ccc(Cl)cc1
not listed: [1]
inactive: all other assays above

CCC(C)c1cc([N+](=O)[O-])cc([N+](=O)[O-])c1O (centres undefined)
active: [2] 4.09 µM | [3] 4.95 µM | [5] 27.5 µM | [19] 2.53 µM | [7] 1.83 µM | [8] 0.758 µM | [9] 2.73 µM | [10] 3.93 µM | MYC, MYC (gene 4609) 9.27 µM | [11] 2.23 µM | [12] 1.26 µM | [14] 1.25 µM | [15] 5.41 µM | [16] 1.74 µM | [18] 3.47 µM
inactive: [4] | [6] | [13] | [17]

O=NN(c1ccccc1)c1ccccc1
active: [11] 80.6 µM
not listed: [13] | [19]
inactive: all other assays above

Nn1cnnc1
not listed: [11] | [19]
inactive: all other assays above

c1cc2ccc3cccc4ccc(c1)c2c34
not listed: [11] | [19]
inactive: all other assays above

CN(C)c1nc(=O)n(C2CCCCC2)c(=O)n1C
active: [1] 5.44 µM | [7] 12 µM
not listed: [13] | [19]
inactive: all other assays above

O=C(O)C(F)(F)C(F)(F)C(F)(F)C(F)(F)C(F)(F)C(F)(F)C(F)(F)C(F)(F)F
inactive: [4] | [12] | [14] | [15] | [18]
active: [1] 78.7 µM | [2] 86.1 µM | [3] 78.6 µM | [5] 76 µM | [6] 68.2 µM | [7] 94.5 µM | [8] 79.5 µM | [9] 74.4 µM | [10] 76.9 µM | MYC, MYC (gene 4609) 78.7 µM | [16] 86.1 µM | [17] 32.8 µM

CCC(=O)O[C@H]1CC[C@H]2[C@@H]3CCC4=CC(=O)CC[C@]4(C)[C@H]3CC[C@]12C
active: [3] 33.1 µM | [11] 50 µM | [12] 13.3 µM
not listed: [19]
inactive: all other assays above

O=C(NC(=O)c1c(F)cccc1F)Nc1cc(Cl)c(OC(F)(F)C(F)F)c(Cl)c1
active: [7] 50 µM
not listed: [1]
inactive: all other assays above

Cc1cc(-c2ccc(N)c(C)c2)ccc1N
active: [8] 50 µM | [12] 33.7 µM | [16] 50 µM | [17] 9.92 µM
not listed: [11] | [13] | [19]
inactive: all other assays above

c1ccc(-c2ccccc2)cc1
not listed: [11]
inactive: all other assays above
